# PubChem BioAssay (NCATS)
# Records with an inconclusive call do not appear. Where a call stands in place of a potency, no number is given. Active and inactive are the calls of the source. Unless noted, the call rests on the fitted dose curve; in most records, active means well fitted curve in the direction sought with a large enough effect; inconclusive means small, poorly fitted or top-dose-only effect, or another doubt; inactive means no such curve, though single readings can be large; an effect the other way counts as inactive or inconclusive.
# Assays:
# [1] = target: ATP-dependent DNA helicase Q1 (Homo sapiens) (UniProt P46063); assay: qHTS Validation Assay for Inhibitors of RecQ-Like Dna Helicase 1 (RECQ1) (AID 2353); further: potency means the concentration at half of the fitted maximal effect
# ATP-dependent DNA helicase Q1 (Homo sapiens), sequence (P46063 whole entry, looked up): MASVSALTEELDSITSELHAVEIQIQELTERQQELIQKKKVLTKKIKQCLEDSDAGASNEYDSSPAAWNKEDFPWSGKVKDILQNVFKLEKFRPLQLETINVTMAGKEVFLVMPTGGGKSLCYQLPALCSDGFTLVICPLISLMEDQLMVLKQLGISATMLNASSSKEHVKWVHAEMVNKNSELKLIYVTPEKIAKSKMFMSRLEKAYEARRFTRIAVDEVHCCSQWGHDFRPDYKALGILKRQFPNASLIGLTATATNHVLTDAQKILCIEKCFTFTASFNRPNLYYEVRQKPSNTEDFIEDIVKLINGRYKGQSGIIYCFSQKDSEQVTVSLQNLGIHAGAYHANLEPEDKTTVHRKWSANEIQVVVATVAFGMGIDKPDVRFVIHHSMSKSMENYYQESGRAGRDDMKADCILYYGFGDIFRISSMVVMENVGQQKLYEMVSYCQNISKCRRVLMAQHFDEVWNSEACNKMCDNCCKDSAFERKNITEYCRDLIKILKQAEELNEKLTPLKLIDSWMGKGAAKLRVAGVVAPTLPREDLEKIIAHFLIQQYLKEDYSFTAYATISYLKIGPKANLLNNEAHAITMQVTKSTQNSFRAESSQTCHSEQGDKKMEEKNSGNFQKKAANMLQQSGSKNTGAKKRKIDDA
# In short: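 RECQ1T1 50 nM; forked duplex (20 bp + 30-nt ss tails) 200 nM, ATP 2 mM final; pH 8.0, 2 mM MgCl2, 2.5 ug/ml poly(dI-dC); 15 min compound preincubation; discontinuous kinetic read over 2 h at RT.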
# [2] = target: Ubiquitin carboxyl-terminal hydrolase 2 (Homo sapiens) (UniProt O75604); assay: qHTS Validation Assay for Inhibitors of Ubiquitin-specific Protease USP2a Using CHOP2 as the Reporter (AID 463106); further: potency means the concentration at half of the fitted maximal effect
# Ubiquitin carboxyl-terminal hydrolase 2 (Homo sapiens), sequence (O75604 whole entry, looked up): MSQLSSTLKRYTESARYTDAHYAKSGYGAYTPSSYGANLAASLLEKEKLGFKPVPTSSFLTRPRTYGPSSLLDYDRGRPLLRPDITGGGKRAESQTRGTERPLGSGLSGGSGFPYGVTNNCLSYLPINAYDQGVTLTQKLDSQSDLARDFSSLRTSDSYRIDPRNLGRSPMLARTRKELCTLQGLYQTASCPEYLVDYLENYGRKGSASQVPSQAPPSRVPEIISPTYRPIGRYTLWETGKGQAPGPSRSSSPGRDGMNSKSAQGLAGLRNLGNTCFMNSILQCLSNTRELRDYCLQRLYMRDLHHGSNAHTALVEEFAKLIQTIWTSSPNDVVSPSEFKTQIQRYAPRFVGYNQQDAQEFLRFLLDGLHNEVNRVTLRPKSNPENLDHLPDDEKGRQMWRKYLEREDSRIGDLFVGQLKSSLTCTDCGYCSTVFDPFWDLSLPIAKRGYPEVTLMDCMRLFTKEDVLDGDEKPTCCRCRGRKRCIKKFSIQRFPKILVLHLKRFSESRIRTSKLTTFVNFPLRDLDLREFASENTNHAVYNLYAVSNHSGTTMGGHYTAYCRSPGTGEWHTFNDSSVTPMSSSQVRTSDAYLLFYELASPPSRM
# In short: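 Readout was coupled fluorescence (Ex 485/Em 531 nm), read 60 min after adding 25 nM final Ub-CHOP2 and 25 nM reporter substrate. Beforehand, 10 nM final USP2 core had 30 min at RT with compound in pH 8.0 buffer. Curves were fitted after normalization to NEM and flagged for artifacts using time-zero reads.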
# [3] = target: DNA polymerase III PolC-type (Bacillus subtilis (strain 168)) (UniProt P13267); assay: qHTS Validation Assay for the Inhibitors of DNA Replication in Gram-Positive Bacteria (AID 485295);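 further: PicoGreen fluorescence of double-stranded DNA made on primed circular M13 template; series mostly up to about 57 µM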
# DNA polymerase III PolC-type (Bacillus subtilis (strain 168)), sequence (P13267 whole entry, looked up): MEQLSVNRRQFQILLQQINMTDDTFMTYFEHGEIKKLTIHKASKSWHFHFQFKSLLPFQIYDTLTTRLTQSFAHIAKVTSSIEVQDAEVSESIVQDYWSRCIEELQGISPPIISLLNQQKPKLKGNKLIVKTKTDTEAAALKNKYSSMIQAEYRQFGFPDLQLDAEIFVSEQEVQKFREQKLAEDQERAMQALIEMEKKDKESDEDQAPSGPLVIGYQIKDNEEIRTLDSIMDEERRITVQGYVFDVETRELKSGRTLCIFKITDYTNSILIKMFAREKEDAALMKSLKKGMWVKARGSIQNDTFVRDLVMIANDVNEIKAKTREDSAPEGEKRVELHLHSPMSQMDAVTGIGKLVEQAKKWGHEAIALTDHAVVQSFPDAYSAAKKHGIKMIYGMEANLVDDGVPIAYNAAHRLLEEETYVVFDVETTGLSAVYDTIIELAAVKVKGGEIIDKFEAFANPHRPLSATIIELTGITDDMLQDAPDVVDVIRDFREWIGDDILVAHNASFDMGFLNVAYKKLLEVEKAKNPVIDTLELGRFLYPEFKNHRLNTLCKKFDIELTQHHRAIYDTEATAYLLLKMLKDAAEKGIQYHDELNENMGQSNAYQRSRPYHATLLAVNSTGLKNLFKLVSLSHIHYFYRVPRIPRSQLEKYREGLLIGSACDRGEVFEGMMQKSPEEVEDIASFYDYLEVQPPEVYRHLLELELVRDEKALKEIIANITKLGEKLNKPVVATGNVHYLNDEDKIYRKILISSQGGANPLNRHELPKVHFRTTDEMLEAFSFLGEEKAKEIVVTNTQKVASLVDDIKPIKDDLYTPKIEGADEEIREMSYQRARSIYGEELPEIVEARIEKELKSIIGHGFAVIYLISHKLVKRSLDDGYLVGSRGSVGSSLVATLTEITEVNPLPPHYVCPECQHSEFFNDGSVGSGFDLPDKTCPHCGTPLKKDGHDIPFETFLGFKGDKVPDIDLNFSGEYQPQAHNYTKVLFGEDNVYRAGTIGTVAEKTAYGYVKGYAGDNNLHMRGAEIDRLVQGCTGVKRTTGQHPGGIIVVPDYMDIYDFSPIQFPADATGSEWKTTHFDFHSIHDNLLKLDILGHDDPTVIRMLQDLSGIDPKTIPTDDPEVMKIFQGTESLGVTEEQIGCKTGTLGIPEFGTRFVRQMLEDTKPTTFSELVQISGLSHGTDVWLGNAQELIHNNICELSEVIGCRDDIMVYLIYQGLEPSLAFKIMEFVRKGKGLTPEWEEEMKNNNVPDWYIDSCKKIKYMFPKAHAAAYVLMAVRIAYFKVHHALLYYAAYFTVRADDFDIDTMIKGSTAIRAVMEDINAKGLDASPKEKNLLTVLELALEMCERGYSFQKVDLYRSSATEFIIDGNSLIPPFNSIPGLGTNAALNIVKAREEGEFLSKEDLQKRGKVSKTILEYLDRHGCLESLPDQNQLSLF
# In short: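 Reconstituted B. subtilis holoenzyme (Pol III, beta clamp, SSB, primase) was preincubated with compound at room temperature, then given single-stranded circular M13Gori plus dNTPs and NTPs. EDTA-containing PicoGreen stopped the reaction, and dsDNA product was read by fluorescence.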
# [4] = target: Beta-2 adrenergic receptor (Homo sapiens) (UniProt P07550); assay: qHTS validation assay of beta-arrestin-biased ligands of beta2-adrenergic receptor (AID 485366)
# Beta-2 adrenergic receptor (Homo sapiens), sequence (P07550 whole entry, looked up): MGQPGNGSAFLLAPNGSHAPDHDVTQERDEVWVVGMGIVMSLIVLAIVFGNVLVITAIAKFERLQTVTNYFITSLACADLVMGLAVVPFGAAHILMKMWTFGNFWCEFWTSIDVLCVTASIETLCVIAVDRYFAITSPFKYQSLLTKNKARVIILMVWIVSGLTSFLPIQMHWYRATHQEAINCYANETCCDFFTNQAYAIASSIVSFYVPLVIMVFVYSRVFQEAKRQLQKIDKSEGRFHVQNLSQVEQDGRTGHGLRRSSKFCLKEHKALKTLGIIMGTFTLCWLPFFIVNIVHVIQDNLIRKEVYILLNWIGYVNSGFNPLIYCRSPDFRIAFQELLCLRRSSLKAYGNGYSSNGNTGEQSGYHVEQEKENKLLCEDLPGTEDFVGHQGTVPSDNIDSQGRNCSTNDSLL
# In short: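 qHTS, Tango cells, 1500 cells/well, DMEM + 1% FBS. Cpd 18 hr at 37 degrees C. Luciferin/ATP/CoA detection mix, 15 min RT, luminescence read. %Activity from corrected signal; CRC fit, curve class.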
# [5] = target: ATP-dependent 6-phosphofructokinase (Trypanosoma brucei brucei) (UniProt O15648); assay: qHTS Validation Assay to Find Inhibitors of T. brucei phosphofructokinase (AID 485368); further: potency means the concentration at half of the fitted maximal effect
# ATP-dependent 6-phosphofructokinase (Trypanosoma brucei brucei), sequence (O15648 whole entry, looked up): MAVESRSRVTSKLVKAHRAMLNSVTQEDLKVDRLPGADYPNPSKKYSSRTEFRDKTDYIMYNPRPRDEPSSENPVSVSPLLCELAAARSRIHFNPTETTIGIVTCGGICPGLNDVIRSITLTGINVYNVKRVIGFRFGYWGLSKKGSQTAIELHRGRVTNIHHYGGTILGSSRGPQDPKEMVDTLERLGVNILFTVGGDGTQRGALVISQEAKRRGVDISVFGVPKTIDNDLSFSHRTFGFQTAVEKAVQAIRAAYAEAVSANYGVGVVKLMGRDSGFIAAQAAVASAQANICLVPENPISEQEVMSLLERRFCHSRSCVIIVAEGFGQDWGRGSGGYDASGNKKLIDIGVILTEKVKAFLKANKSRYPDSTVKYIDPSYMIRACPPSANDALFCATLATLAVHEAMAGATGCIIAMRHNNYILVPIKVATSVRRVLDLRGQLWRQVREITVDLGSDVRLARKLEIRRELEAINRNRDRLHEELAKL
# In short: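 Luminescent ADP detection measures PFK turnover of fructose-6-phosphate (0.5 mM) with ATP (0.1 mM) at pH 8.0. Reaction runs 45 min at room temperature with 1.25 nM enzyme; inhibitors tested as titrations up to 57 uM.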
# [6] = Quantitative high throughput screen for delayed death inhibitors of the malarial parasite plastid, 96 hour incubation (AID 488745);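 further: luciferase-expressing P. falciparum in erythrocytes at 2% hematocrit and 0.1% parasitemia; series mostly up to about 29 µM; nearly all actives have a fitted effect of over 70% in size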
# In short: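 Readout is firefly luciferase luminescence from an integrated reporter in P. falciparum; lower signal marks inhibited growth. Cultures at 2% hematocrit and 0.1% parasitemia were treated with compound across two generations (96 h, 37 C, 5% CO2).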
# [7] = Quantitative high throughput screen for delayed death inhibitors of the malarial parasite plastid, 48 hour incubation (AID 488752); further: nearly all actives have a fitted effect of over 65% in size
# In short: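 First, compound was pinned into RPMI 1640 medium containing 0.5% Albumax. Next, reporter-parasite-infected erythrocytes were added to 2% hematocrit and 0.1% parasitemia. After 48 h at 37 C under 5% CO2, luciferase detection reagent was added and luminescence read.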
# [8] = Cytometric Cell-Based qHTS for Inhibitors of the mTORC1 Signaling Pathway in MEF (Tsc2-/-, p53-/-) Cells (AID 2660);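 further: percent of cells above a phospho-rpS6 to PI ratio cutoff in each well; series mostly up to about 38 µM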
# In short: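 Tsc2-/-, p53-/- MEFs (empty vector) exposed to compound 24 h at 37 C, fixed, stained with Alexa-488 anti-phospho-rpS6 Ser235/236 and propidium iodide. Acumen laser scanning; phospho-S6/PI ratio thresholded against 7.5 nM rapamycin, reported as % positive cells.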
# [9] = High Content Imaging Cell-Based qHTS for Inhibitors of the mTORC1 Signaling Pathway in MEF (Tsc2-/-, p53-/-) Cells (AID 2666);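 further: percent of cells scored positive for phospho-rpS6 Ser235/236 immunostaining by imaging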
# In short: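 Tsc2-/-, p53-/- MEFs (empty-vector stable) grown in DMEM + 10% FBS were exposed to compounds for 24 hrs at 37 degree Celsius, fixed, and stained with Alexa-488 anti-phospho-rpS6 Ser235/236 plus Hoechst. Imaging gave the percentage of positive cells per well.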
# [10] = High Content Imaging Cell-Based qHTS for Inhibitors of the mTORC1 Signaling Pathway in MEF Cells (AID 2667); further: potency means the concentration at half of the fitted maximal effect
# In short: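 Tsc2-/-, p53-/- MEFs stably re-expressing WT Tsc2, grown in DMEM + 10% FBS, were treated with compounds for 24 hrs at 37 degree Celsius, fixed, and stained with Alexa-488 phospho-rpS6 Ser235/236 antibody plus Hoechst; results given as % positive cells.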
# [11] = Cytometry Cell-Based qHTS for Inhibitors of the mTORC1 Signaling Pathway in MEF cells (AID 2668);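 further: Tsc2-/- p53-/- mouse embryonic fibroblasts stably re-expressing wild-type Tsc2; percent cells positive for phospho-rpS6 Ser235/236 relative to propidium iodide stain; series mostly up to about 38 µM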
# In short: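 WT MEFs (Tsc2-/-, p53-/- stably re-expressing WT Tsc2) in DMEM + 10% FBS received compounds 24 hrs after plating, for 24 hrs at 37 degree Celsius. Fixed cells stained with Alexa-488 anti-phospho-rpS6 Ser235/236 and propidium iodide; laser-scanning cytometry read-out.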
# [12] = target: Tumor susceptibility gene 101 protein (Homo sapiens) (UniProt Q99816); assay: qHTS Validation Assay for Iinhibitors of HIV-1 Budding by Blocking the Interaction of PTAP/TSG101 (AID 485342; calls by dose curve)
# Tumor susceptibility gene 101 protein (Homo sapiens), sequence (Q99816 whole entry, looked up, the tested form may be a part): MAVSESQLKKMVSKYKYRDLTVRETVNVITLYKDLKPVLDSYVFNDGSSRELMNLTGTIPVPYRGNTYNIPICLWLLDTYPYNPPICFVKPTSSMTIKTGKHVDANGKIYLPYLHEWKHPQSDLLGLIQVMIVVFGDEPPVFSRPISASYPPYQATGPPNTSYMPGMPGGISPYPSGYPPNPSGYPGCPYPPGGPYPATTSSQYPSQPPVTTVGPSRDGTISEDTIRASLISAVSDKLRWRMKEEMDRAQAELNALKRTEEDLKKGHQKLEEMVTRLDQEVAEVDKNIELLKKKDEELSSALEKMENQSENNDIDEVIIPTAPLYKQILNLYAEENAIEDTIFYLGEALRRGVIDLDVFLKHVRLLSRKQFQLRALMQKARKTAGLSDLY
# In short: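 Tsg101 binding domain (10 uM final) in pH 7.5 HEPES/NaCl/Tween 20/EDTA/TCEP buffer was mixed with pin-transferred compounds, then FITC-labeled PTAP peptide (50 nM final) was added; after 20 min at r.t., fluorescence polarization was read.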
# [13] = target: RecQ-like DNA helicase BLM (Homo sapiens) (UniProt P54132); assay: qHTS Validation Assay for Inhibitors of Bloom's syndrome helicase (BLM) (AID 2364); further: potency means the concentration at half of the fitted maximal effect
# In short: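 Forked 20-bp duplex substrate (200 nM, TAMRA/BHQ-2) plus 2 mM ATP added after 15 min compound preincubation with 50 nM enzyme, pH 8.0, poly(dI-dC) 2.5 ug/ml. Strand separation followed by fluorescence (525/598 nm) over 2 h, normalized to enzyme-free and DMSO controls.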
# [14] = Validation screen for small molecules that induce DNA re-replication in MCF 10A normal breast cells (AID 463097); further: nearly all actives have a fitted effect of over 60% in size; further: potency means the concentration at half of the fitted maximal effect
# In short: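 Readout: Hoechst nuclear fluorescence intensity, 405 ex / 500-530 em, by scanning plate imager; re-replication scored as increase in nuclei with elevated DNA content. Cells exposed to compound 48 hr, 37 C, 5% CO2 beforehand.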
# [15] = qHTS Validation Assay to Find Inhibitors of Chronic Active B-Cell Receptor Signaling (AID 485345; active means well fitted curve in the direction sought with a large enough effect in the main read-out, with a control signal flat, not every such curve was filed as active)
# In short: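 Read-out: ratio of filter-corrected green (IkappaBalpha fusion) to red (native) luciferase signal in doxycycline-induced TMD8 cells after 4 h at 37C. Titration spanned 46 uM–3 nM; Data were normalised to basal cells and 10 uM MG-132 wells.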
Compound,Potency [1],Potency [2],Potency [3],outcome [4],Potency [5],Potency [6],Potency [7],outcome [8],Potency [9],Potency [10],Potency [11],outcome [12],Potency [13],Potency [14],outcome [15]
O=Nc1ccc2oc(=O)ccc2c1,inactive,inactive,inactive,inactive,19 µM (active),inactive,inactive,,,,,,,,
C[C@@H](NC(=O)/C(C#N)=C/c1ccc(O)c(O)c1)c1ccccc1,inactive,inactive,inactive,inactive,,,,inactive,inactive,inactive,inactive,inactive,,,
CCCCCCCCCCCCCCCCCC(=O)OC(CC(=O)O)C[N+](C)(C)C (stereo not drawn),inactive,inactive,inactive,inactive,,,,inactive,inactive,inactive,inactive,,inactive,,
N#C/C(=C\c1c[nH]c2ccccc12)C(=O)c1ccc(O)c(O)c1,8.91 µM (active),inactive,,inactive,,inactive,inactive,inactive,inactive,inactive,,inactive,11.2 µM (active),inactive,
N#C/C(=C\c1ccc(O)c(O)c1)C(=O)c1ccc(O)c(O)c1,0.282 µM (active),1.17 µM (active),,inactive,0.675 µM (active),,inactive,inactive,inactive,inactive,inactive,inactive,8.91 µM (active),inactive,inactive
O=C(O)c1cc([N+](=O)[O-])ccc1NCCCc1ccccc1,inactive,inactive,inactive,inactive,,inactive,inactive,,inactive,inactive,inactive,inactive,,inactive,
O=C1C(SCCO)=C(SCCO)C(=O)c2ccccc21,inactive,inactive,inactive,,12 µM (active),,,inactive,inactive,3.69 µM (active),,,28.2 µM (active),3.98 µM (active),
NC(N)=NC(=O)c1nc(Cl)c(N2CCCCCC2)nc1N,inactive,inactive,inactive,inactive,,,,inactive,inactive,inactive,inactive,,inactive,inactive,inactive
CC(C)(C=O)Cc1cc(C(C)(C)C)c(O)c(C(C)(C)C)c1,inactive,inactive,inactive,inactive,inactive,inactive,inactive,inactive,inactive,inactive,inactive,inactive,,inactive,
